# The supplement of paper PMC8728848
# This excerpt belongs to a sample that is enriched for the strongest signals.
# B1: DBA (Dolichos biflorus) (protein)
# chain: ANIQSFSFKNFNSPSFILQGDATVSSGKLQLTKVKENGFPLRFPSGRAFYSSPIQIYDKFTGAVASWATSFTVKISAPSKASFADGIAFALVPVGSEPRRNGGYLGVFDSDVYNNSAQTVAVEFDTLSNSGWDPSMKHIGIDVNSIKSIATVSWDLANGENAEILITYNAATSLLVVSLVHPSRRTSYILSERVDITNELPEYVGVGFSATTGLSEGYIETHDVLSWSFASRLPDDSTAEPLDLARYLVRNVL
# Key:
# Test in all cases: glycan array binding signal (z-score within array); higher = stronger binding
# Conditions in all cases: glycan notation: IUPAC condensed, linker removed
# [1] = biological target: Fuc(a1-2)Gal(b1-3)GalNAc(a1-3)[Fuc(a1-2)]Gal(b1-4)Glc
# How it was run: (§1)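 Glycan array data were curated from 3228 arrays in the Consortium for Functional Glycomics database and kept only where the protein sequence was available. Glycan names were converted to IUPAC-condensed notation, and columns mapping to the same glycan were averaged. The binding signal is a within-array Z-score, averaged across arrays of the same protein sequence at different concentrations or buffers and across linkers. Negative Z-scores can be read as non-binding.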
# [2] = biological target: Fuc(a1-2)Gal(b1-3)GlcNAc(b1-3)[Gal(b1-4)GlcNAc(b1-6)]Gal(b1-4)Glc
# How it was run: as §1
# [3] = biological target: Fuc(a1-2)Gal(b1-3)GlcNAc(b1-3)[Neu5Ac(a2-6)Gal(b1-4)GlcNAc(b1-6)]Gal(b1-4)Glc
# How it was run: as §1
# [4] = biological target: Fuc(a1-2)Gal(b1-3)[Fuc(a1-4)]GlcNAc
# How it was run: as §1
# Fuc(a1-2)Gal(b1-4)Glc6S = biological target: Fuc(a1-2)Gal(b1-4)Glc6S
# How it was run: as §1
# [5] = biological target: Fuc(a1-2)Gal(b1-4)[Fuc(a1-3)]GlcNAc(b1-3)GalNAc
# How it was run: as §1
# [6] = biological target: Fuc(a1-2)Gal3S(b1-4)GlcNAc
# How it was run: as §1
# Fuc(a1-2)Gal6S(b1-4)Glc = biological target: Fuc(a1-2)Gal6S(b1-4)Glc
# How it was run: as §1
# [7] = biological target: Fuc(a1-2)[GalNAc(a1-3)]Gal
# How it was run: as §1
# [8] = biological target: Fuc(a1-2)[GalNAc(a1-3)]Gal(b1-3)GlcNAc(b1-6)GalNAc
# How it was run: as §1
# [9] = biological target: Fuc(a1-2)[GalNAc(a1-3)]Gal(b1-4)Glc
# How it was run: as §1
# [10] = biological target: Fuc(a1-2)[GalNAc(a1-3)]Gal(b1-4)GlcNAc
# How it was run: as §1
# [11] = biological target: Fuc(a1-2)[GalNAc(a1-3)]Gal(b1-4)[Fuc(a1-3)]GlcNAc(b1-3)GalNAc
# How it was run: as §1
# [12] = biological target: Fuc(a1-3)[Gal(b1-4)]GlcNAc(b1-2)Man
# How it was run: as §1
# [13] = biological target: Fuc(a1-3)[Gal(b1-4)]GlcNAc(b1-4)Gal(b1-4)[Fuc(a1-3)]GlcNAc
# How it was run: as §1
# [14] = biological target: Fuc(a1-3)[Gal3S(b1-4)]GlcNAc6S
# How it was run: as §1
# Fuc(a1-4)GlcNAc = biological target: Fuc(a1-4)GlcNAc
# How it was run: as §1
# Gal(a1-3)Gal(b1-3)GlcNAc = biological target: Gal(a1-3)Gal(b1-3)GlcNAc
# How it was run: as §1
# Gal(a1-3)Gal(b1-4)Glc = biological target: Gal(a1-3)Gal(b1-4)Glc
# How it was run: as §1
# [15] = biological target: Gal(a1-4)Gal(b1-3)GlcNAc(b1-2)Man(a1-3)[Gal(a1-4)Gal(b1-3)GlcNAc(b1-2)Man(a1-6)]Man(b1-4)GlcNAc(b1-4)GlcNAc
# How it was run: as §1
# Gal(a1-4)GlcNAc = biological target: Gal(a1-4)GlcNAc
# How it was run: as §1
# Gal(b1-2)Gal = biological target: Gal(b1-2)Gal
# How it was run: as §1
# [16] = biological target: Gal(b1-3)GlcNAc(b1-3)Gal(b1-4)GlcNAc(b1-3)Gal(b1-4)GlcNAc(b1-2)[Gal(b1-3)GlcNAc(b1-3)Gal(b1-4)GlcNAc(b1-3)Gal(b1-4)GlcNAc(b1-6)]Man(a1-6)[Gal(b1-3)GlcNAc(b1-3)Gal(b1-4)GlcNAc(b1-3)Gal(b1-4)GlcNAc(b1-2)Man(a1-3)]Man(b1-4)GlcNAc(b1-4)[Fuc(a1-6)]GlcNAc
# How it was run: as §1
# [17] = biological target: Gal(b1-3)GlcNAc(b1-3)Gal(b1-4)[Fuc(a1-3)]GlcNAc(b1-6)[Gal(b1-3)GlcNAc(b1-3)]Gal(b1-4)Glc
# How it was run: as §1
# [18] = biological target: Gal(b1-3)GlcNAc(b1-3)GalNAc
# How it was run: as §1
# [19] = biological target: Gal(b1-4)GlcNAc(b1-3)Gal(b1-3)GlcNAc
# How it was run: as §1
# [20] = biological target: Gal(b1-4)GlcNAc(b1-3)GalNAc
# How it was run: as §1
# [21] = biological target: Gal(b1-4)GlcNAc(b1-6)[Gal(b1-3)]GalNAc
# How it was run: as §1
# GalNAc(a1-3)GalNAc = biological target: GalNAc(a1-3)GalNAc
# How it was run: as §1
# [22] = biological target: GalNAc(a1-3)GalNAc(a1-3)Gal(a1-4)Gal(b1-4)GlcNAc
# How it was run: as §1
# [23] = biological target: GalNAc(a1-3)GalNAc(b1-3)Gal(a1-4)Gal(b1-4)Glc
# How it was run: as §1
# GalNAc(b1-4)GlcNAc6S = biological target: GalNAc(b1-4)GlcNAc6S
# How it was run: as §1
# [24] = biological target: GlcNAc(a1-4)Gal(b1-4)GalNAc
# How it was run: as §1
# [25] = biological target: GlcNAc(a1-4)Gal(b1-4)GlcNAc(b1-3)Gal(b1-4)[Fuc(a1-3)]GlcNAc(b1-3)Gal(b1-4)[Fuc(a1-3)]GlcNAc
# How it was run: as §1
# [26] = biological target: GlcNAc(b1-2)[GlcNAc(b1-4)]Man(a1-3)[GlcNAc(b1-4)][GlcNAc(b1-2)Man(a1-6)]Man(b1-4)GlcNAc(b1-4)GlcNAc
# How it was run: as §1
# [27] = biological target: GlcNAc(b1-3)Gal(b1-4)GlcNAc(b1-3)Gal(b1-4)GlcNAc(b1-3)Gal(b1-4)GlcNAc(b1-3)Gal(b1-4)GlcNAc(b1-2)[GlcNAc(b1-3)Gal(b1-4)GlcNAc(b1-3)Gal(b1-4)GlcNAc(b1-3)Gal(b1-4)GlcNAc(b1-3)Gal(b1-4)GlcNAc(b1-6)]Man(a1-6)[GlcNAc(b1-3)Gal(b1-4)GlcNAc(b1-3)Gal(b1-4)GlcNAc(b1-3)Gal(b1-4)GlcNAc(b1-3)Gal(b1-4)GlcNAc(b1-2)Man(a1-3)]Man(b1-4)GlcNAc(b1-4)[Fuc(a1-6)]GlcNAc
# How it was run: as §1
# [28] = biological target: GlcNAc(b1-3)Gal(b1-4)GlcNAc(b1-3)GalNAc
# How it was run: as §1
# GlcNAc(b1-3)GalNAc = biological target: GlcNAc(b1-3)GalNAc
# How it was run: as §1
# [29] = biological target: GlcNAc(b1-4)Gal(b1-4)GlcNAc
# How it was run: as §1
# Kdn(a2-3)Gal(b1-3)GlcNAc = biological target: Kdn(a2-3)Gal(b1-3)GlcNAc
# How it was run: as §1
# [30] = biological target: Man(a1-2)Man(a1-2)Man(a1-6)[Man(a1-3)]Man
# How it was run: as §1
# MurNAc(b1-4)GlcNAc = biological target: MurNAc(b1-4)GlcNAc
# How it was run: as §1
# Neu5Ac(a2-3)GalNAc = biological target: Neu5Ac(a2-3)GalNAc
# How it was run: as §1
# [31] = biological target: Neu5Ac(a2-3)[GalNAc(b1-4)]Gal(b1-4)Glc
# How it was run: as §1
# [32] = biological target: Neu5Ac(a2-3)[GalNAc(b1-4)]Gal(b1-4)GlcNAc
# How it was run: as §1
# [33] = biological target: Neu5Ac(a2-6)Gal(b1-4)GlcNAc
# How it was run: as §1
# [34] = biological target: Neu5Ac(a2-6)Gal(b1-4)GlcNAc(b1-2)Man
# How it was run: as §1
# [35] = biological target: Neu5Ac(a2-6)Gal(b1-4)GlcNAc(b1-2)Man(a1-3)Man(b1-4)GlcNAc(b1-4)GlcNAc
# How it was run: as §1
# [36] = biological target: Neu5Ac(a2-6)Gal(b1-4)GlcNAc(b1-2)Man(a1-6)[Gal(b1-4)GlcNAc(b1-2)Man(a1-3)]Man(b1-4)GlcNAc(b1-4)GlcNAc
# How it was run: as §1
# [37] = biological target: Neu5Ac(a2-6)Gal(b1-4)GlcNAc6S
# How it was run: as §1
# [38] = biological target: Neu5Ac(a2-8)Neu5Ac(a2-3)[Gal(b1-3)GalNAc(b1-4)]Gal(b1-4)Glc
# How it was run: as §1
# [39] = biological target: Neu5Ac(a2-8)Neu5Ac(a2-8)Neu5Ac(a2-8)Neu5Ac(a2-3)[GalNAc(b1-4)]Gal(b1-4)Glc
# How it was run: as §1
binder,measurement,setting,value
B1,glycan array binding signal (z-score),[1],-0.133
same,glycan array binding signal (z-score),[2],-0.099
same,glycan array binding signal (z-score),[3],-0.152
same,glycan array binding signal (z-score),[4],-0.142
same,glycan array binding signal (z-score),Fuc(a1-2)Gal(b1-4)Glc6S,-0.09
same,glycan array binding signal (z-score),[5],0.449
same,glycan array binding signal (z-score),[6],-0.041
same,glycan array binding signal (z-score),Fuc(a1-2)Gal6S(b1-4)Glc,0.346
same,glycan array binding signal (z-score),[7],0.024
same,glycan array binding signal (z-score),[8],-0.113
same,glycan array binding signal (z-score),[9],0.577
same,glycan array binding signal (z-score),[10],0.575
same,glycan array binding signal (z-score),[11],0.333
same,glycan array binding signal (z-score),[12],-0.116
same,glycan array binding signal (z-score),[13],-0.19
same,glycan array binding signal (z-score),[14],-0.015
same,glycan array binding signal (z-score),Fuc(a1-4)GlcNAc,-0.115
same,glycan array binding signal (z-score),Gal(a1-3)Gal(b1-3)GlcNAc,-0.124
same,glycan array binding signal (z-score),Gal(a1-3)Gal(b1-4)Glc,-0.119
same,glycan array binding signal (z-score),[15],-0.059
same,glycan array binding signal (z-score),Gal(a1-4)GlcNAc,-0.126
same,glycan array binding signal (z-score),Gal(b1-2)Gal,-0.113
same,glycan array binding signal (z-score),[16],0.071
same,glycan array binding signal (z-score),[17],-0.1
same,glycan array binding signal (z-score),[18],-0.126
same,glycan array binding signal (z-score),[19],-0.125
same,glycan array binding signal (z-score),[20],-0.144
same,glycan array binding signal (z-score),[21],-0.121
same,glycan array binding signal (z-score),GalNAc(a1-3)GalNAc,12.1
same,glycan array binding signal (z-score),[22],12.5
same,glycan array binding signal (z-score),[23],13.4
same,glycan array binding signal (z-score),GalNAc(b1-4)GlcNAc6S,1.8
same,glycan array binding signal (z-score),[24],-0.085
same,glycan array binding signal (z-score),[25],-0.007
same,glycan array binding signal (z-score),[26],-0.133
same,glycan array binding signal (z-score),[27],-0.1
same,glycan array binding signal (z-score),[28],-0.139
same,glycan array binding signal (z-score),GlcNAc(b1-3)GalNAc,-0.101
same,glycan array binding signal (z-score),[29],-0.16
same,glycan array binding signal (z-score),Kdn(a2-3)Gal(b1-3)GlcNAc,-0.169
same,glycan array binding signal (z-score),[30],-0.081
same,glycan array binding signal (z-score),MurNAc(b1-4)GlcNAc,-0.119
same,glycan array binding signal (z-score),Neu5Ac(a2-3)GalNAc,-0.165
same,glycan array binding signal (z-score),[31],4.19
same,glycan array binding signal (z-score),[32],3.09
same,glycan array binding signal (z-score),[33],-0.103
same,glycan array binding signal (z-score),[34],-0.127
same,glycan array binding signal (z-score),[35],-0.098
same,glycan array binding signal (z-score),[36],-0.144
same,glycan array binding signal (z-score),[37],-0.118
same,glycan array binding signal (z-score),[38],-0.124
same,glycan array binding signal (z-score),[39],-0.104
